Measured values reported in publication PMC5540273 (PLoS ONE, 2017).

Legend:
Settings in all cases: concentration: 1 μM, replicates: in singlicate; n = 1
YES = tested on: T1, YES
T1 construct: gene YES1

YSK1 = tested on: T2, YSK1
T2 construct: gene STK25

YSK4 = tested on: T3, YSK4
T3 construct: gene MAP3K19

ZAK = tested on: ZAK
ZAP70 = tested on: ZAP70
p38-alpha = tested on: T4, p38-alpha
T4 construct: gene MAPK14

p38-beta = tested on: T5, p38-beta
T5 construct: gene MAPK11

p38-delta = tested on: p38-delta
p38-gamma = tested on: T6, p38-gamma
T6 construct: gene MAPK12
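Further: KINOMEscan kinase panel screen.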

SMILES | %Inh (YES) | %Inh (YSK1) | %Inh (YSK4) | %Inh (ZAK) | %Inh (ZAP70) | %Inh (p38-alpha) | %Inh (p38-beta) | %Inh (p38-delta) | %Inh (p38-gamma)
Cc1c(O)cccc1Nc1ccnc2ccc(C(F)(F)F)cc12.Cl [GW466413] | 20% | 0% | 11% | 1% | 0% | 0% | 0% | 24% | 0%
Cc1cccc(-c2nc(C)cc(Nc3ccncc3)n2)n1 [GSK257997] | 15% | 8% | 0% | 0% | 0% | 9% | 0% | 51% | 6%
Cc1ccccc1-n1cnc2c(N)ncnc21 [SKF-97510] | 11% | 9% | 0% | 9% | 0% | 0% | 0% | 0% | 15%
Cl.Oc1ccc(-c2nc(-c3ccccc3)[nH]c2-c2ccncc2)cc1 [SB-428218] | 17% | 4% | 13% | 10% | 0% | 63% | 0% | 43% | 0%
O=C(O)COc1ncnc2cc(-c3ccc4[nH]ncc4c3)sc12 | 0% | 0% | 83% | 6% | 14% | 20% | 16% | 32% | 21%
Fc1cc(Cl)ccc1Nc1ccnc2cc(-c3ccc(CN4CCCCC4)o3)ccc12 [GW560116] | 1% | 17% | 5% | 0% | 0% | 36% | 0% | 40% | 9%
Cc1cc(N2Cc3ccccc3C2)nc(Nc2ccc(S(=O)(=O)N3CCOCC3)cc2)n1.Cl [GSK1669917] | 5% | 0% | 0% | 0% | 0% | 3% | 0% | 46% | 3%
Cn1ccc2ncnc(Oc3ccc(Nc4nc5ccccc5[nH]4)cc3)c21 | 0% | 0% | 14% | 0% | 0% | 5% | 0% | 16% | 0%
CC(C)(C)c1ccc(C(=O)Nc2cn3cc(Cl)ccc3n2)cc1 | 0% | 0% | 5% | 0% | 4% | 0% | 0% | 39% | 10%
